Assay outcomes as filed in PubChem BioAssay.
WT yeast gro inh: growth inhibition of WT yeast, mitochondrial fusion screen; 190,000 compounds, 2.1% hits; inhibition, % at 10 µM; mitochondrial fusion phenotypic screen, WT strain; AID 1362; in the data active means inhibition above about 58%; tested in S. cerevisiae
SKKanGAS inh: SKKanGAS growth inhibition; S. pyogenes SKKanGAS, kanamycin growth, BacTiter-Glo, 6 h; 300,000 compounds, 1.3% hits; inhibition, % at 7.5 µM; AID 1662;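 active means mean replicate score, as percent of positive control median, at least 50; inconclusive means mean below 50 but one replicate at or above 50; inactive means mean and every replicate below 50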;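 further: strain carries kanamycin resistance gene driven by streptokinase promoter and grows in 40 µg/ml kanamycin; loss of luminescence reflects streptokinase promoter inhibition or plain growth inhibition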
TPT1 inhibitor: C. albicans TPT1 enzyme inhibition | inhibition, % at 5 µM | recombinant caTPT1, FP RNA substrate dephosphorylation | AID 1962 | 300,000 compounds, 0.81% hits;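 active means inhibition above the mean of all tested compounds plus 3 SD, set per screening campaign, cut at about 24% in these data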
PHOSPHO1 block: PHOSPHO1 (human) inhibition; 290,000 compounds, 1.1% hits; inhibition, % at 13.3 µM; recombinant PHOSPHO1, absorbance phosphatase assay; AID 1565; in the data active means inhibition above about 60%
Target sequence (Q8TCT1 whole entry, looked up): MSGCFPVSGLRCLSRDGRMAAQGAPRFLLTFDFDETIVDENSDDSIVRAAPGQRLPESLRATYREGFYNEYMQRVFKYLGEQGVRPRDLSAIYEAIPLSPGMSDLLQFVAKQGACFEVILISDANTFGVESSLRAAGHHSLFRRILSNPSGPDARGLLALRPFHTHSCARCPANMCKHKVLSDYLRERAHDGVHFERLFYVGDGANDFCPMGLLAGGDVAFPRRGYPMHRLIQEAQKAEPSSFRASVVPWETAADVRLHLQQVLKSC
Rtt109 Vps75: blocks Candida albicans Rtt109/Vps75 acetyltransferase activity; inhibition, % at 34.9 µM; 330,000 compounds, 0.16% hits; purified Rtt109/Vps75, ThioGlo CoA-SH fluorescence, 4 h; Q5AAJ8;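 active means inhibition of at least 50% in every replicate; inconclusive means best replicate reaches 50% inhibition but some replicates fall short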
Target sequence (Q5AAJ8 whole entry, looked up): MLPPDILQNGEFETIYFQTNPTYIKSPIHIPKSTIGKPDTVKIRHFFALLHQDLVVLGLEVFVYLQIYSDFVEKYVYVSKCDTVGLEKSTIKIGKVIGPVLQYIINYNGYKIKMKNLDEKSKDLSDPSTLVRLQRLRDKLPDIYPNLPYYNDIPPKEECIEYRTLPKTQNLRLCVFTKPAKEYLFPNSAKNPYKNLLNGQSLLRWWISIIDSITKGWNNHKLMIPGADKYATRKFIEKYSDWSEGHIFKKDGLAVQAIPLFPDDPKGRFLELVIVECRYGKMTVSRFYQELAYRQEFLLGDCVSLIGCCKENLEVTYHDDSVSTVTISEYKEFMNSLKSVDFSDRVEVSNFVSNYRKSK
Platelet DG rel: platelet dense granule release activity; human platelet-rich plasma, SFLLRN dense granule ATP release, luminescence; inhibition, %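 (compounds screened at 7.5 µM in platelet-rich plasma)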; 300,000 compounds, 0.22% hits; AID 1663;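 active means mean replicate score, as percent of positive control, at or above 50; inconclusive means mean below 50 but at least one replicate at or above 50; inactive means mean and every replicate below 50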
Numbers stand for hits; 0 = inactive; ? = inconclusive; - = no result shown. Sampled rows, rich in hits. Any-hit rate of the full collection: about 3.9%.

SMILES | WT yeast gro inh | SKKanGAS inh | TPT1 inhibitor | PHOSPHO1 block | Rtt109 Vps75 | Platelet DG rel
CCc1ccc2nc(N3C(=O)C(O)=C(C(=O)c4ccco4)C3c3cccs3)sc2c1 (stereo not drawn) | 0 | 88 | 0 | 0 | 0 | 0
Cc1ccccc1OCC(=O)Nc1cccc(NC(=O)c2ccco2)c1 | 0 | 0 | 0 | 0 | 0 | 0
O=S(=O)(N[C@H]1C[C@@H](NS(=O)(=O)OCC(Cl)(Cl)Cl)C2CCCCC21)OCC(Cl)(Cl)Cl (stereo partly drawn) | - | 92.9 | 0 | 0 | 0 | 0
N#Cc1cccc(NC(=O)c2cncn2-c2ccccc2)c1 | - | 0 | 0 | 0 | 0 | 0
O=C(O)CN1C(=O)/C(=C/c2ccc(N3CCCCC3)o2)SC1=S | - | 0 | 0 | 0 | 0 | 0
CC(C)(C)OC(=O)N1CCC[C@H]1c1nnc(SCc2cccc(Cl)c2)o1 | - | 0 | 0 | 0 | 0 | 0
Cc1c(C(=O)N2CCN(Cc3ccccc3)CC2)sc2ncnc(N3CCOCC3)c12 | 0 | 0 | 0 | 0 | 0 | 0
COc1cc(C(C)=O)ccc1OCC(O)CN(CCO)Cc1ccccc1 (stereo not drawn) | 0 | 0 | 0 | 0 | 0 | 0
Oc1c(Br)cc2oc3c(c2c1CNCc1ccccc1)CCCC3 | 0 | 0 | 0 | 0 | 0 | 0
Cc1cccc(CCN2C(N(C)C)=NC[C@@H]2C)c1 | - | - | 0 | - | 0 | -
O=C(CCC(=O)OCC(=O)c1cccc([N+](=O)[O-])c1)Nc1cccc(Cl)c1Cl | 0 | 0 | 0 | 0 | 0 | 0
Cc1c(Cc2ccccc2)c(=O)oc2cc(OCC(=O)N3CCC(C(=O)O)CC3)ccc12 | - | 0 | 0 | 0 | 0 | 0
Cc1oc(-c2ccc(F)cc2)nc1CN(Cc1ccccn1)CC1CCCO1 (stereo not drawn) | 0 | 61 | 0 | 0 | 0 | 0
COc1ccc(-c2c(NC(=O)CC(C)C)n(C)c3ccccc3c2=O)cc1OC | - | 0 | 0 | - | 0 | 0
c1ccc(CSC2=NNC(c3ccccn3)S2)cc1 (stereo not drawn) | - | 83 | 0 | 0 | 0 | 0
CC(C)(C)CC(=O)Nc1cc2c3c(c1)CCC(=O)N3CCC2 | - | 0 | 0 | 0 | 0 | 0
CC1C(=NO)C(C)C(c2ccccc2)NC1c1ccccc1 (stereo not drawn) | 0 | 0 | 0 | 0 | 0 | 0
CCOC(=O)CC(NS(=O)(=O)c1ccc2[nH]cc(C(=O)O)c(=O)c2c1)c1ccc(OCC)c(OC)c1 (stereo not drawn) | - | 0 | 0 | 0 | 0 | 0
CNC[C@H](Cc1ccccc1)NC[C@@H](Cc1cccc2ccccc12)NCCc1ccc(C)cc1 | - | 94.5 | 0 | 0 | 0 | 0
O=C(NC1CCCC1)C(c1ccc(F)cc1)N(C(=O)c1csnn1)c1ccccc1F (stereo not drawn) | - | 0 | 0 | 0 | 0 | 0
CC(=O)N1CCN(C(=O)c2cc(C)nc3ccccc23)CC1 | 0 | 0 | 0 | 60.0 | 0 | 0
Nc1nc2c(s1)C(=O)CC(c1ccccc1)C2 (stereo not drawn) | - | 0 | 0 | 60 | 0 | 0
CCCCC(CC)C(=O)Oc1ccc(O)c(C(C)(C)C)c1 (stereo not drawn) | 91 | 61 | 0 | 0 | 0 | 0
CCc1cc(-c2n[nH]c(=S)n2-c2ccccc2C)cs1 | 60 | 0 | 0 | 86 | 0 | 0
CCOc1ccc(NC(=O)CCC(=O)NNC(=O)c2cccc([N+](=O)[O-])c2)cc1 | - | - | - | - | 0 | -
SMILES | WT yeast gro inh | SKKanGAS inh | TPT1 inhibitor | PHOSPHO1 block | Rtt109 Vps75 | Platelet DG rel
O=C(NCCCN1CCCC1=O)c1ccc(S(=O)(=O)Nc2cccc(C(F)(F)F)c2)cc1 | - | 0 | 0 | - | 0 | 0
Cc1onc(-c2ccccc2)c1C(=O)N/N=C/C(Br)=C/c1ccccc1 | 82.2 | 0 | 0 | 0 | 0 | 0
CCCn1c(=O)c(C(=O)Nc2ccccc2C(=O)OCC)c(O)c2ccccc21 | 0 | 0 | 0 | 0 | 0 | 0
O=C(COc1ccc(F)cc1)Nc1nc(-c2ccccn2)cs1 | - | 69 | 0 | - | 0 | 0
Cc1ccc2nc(N3C(=O)C(O)=C(C(=O)c4ccco4)C3c3ccc(O)cc3)sc2c1 (stereo not drawn) | - | 0 | 0 | 0 | 0 | 0
C=CCn1c(Cc2nc3ccccc3[nH]2)n[nH]c1=S | 0 | 0 | 0 | 90 | 0 | 0
CC(=O)c1ccccc1OCCCOc1cccc2cccnc12 | - | 0 | 0 | - | 0 | 0
NC(=O)C1CCN(c2ncccc2[N+](=O)[O-])CC1 | 0 | 0 | 0 | 0 | 0 | 0
Cc1cc([N+](=O)[O-])cc(/C=N/n2c(C)nc3ccccc3c2=O)c1O | - | 72 | 0 | 0 | 0 | 0
CCOC(=O)c1ccc(Oc2nc(NC(C)(C)C)nc(N(C)C)n2)cc1 | 65.3 | 0 | 0 | 0 | 0 | 0
COc1cc(OC)c(C(=O)C=Cc2ccc(OC)c(OC)c2)c(OC)c1 | - | - | - | - | 0 | -
Cc1nn(-c2ccccc2)c(Cl)c1C(=O)OC(C)C(=O)NC(=O)NC1CCCCC1 (stereo not drawn) | 69 | 0 | 0 | 0 | 0 | 0
O=C(COn1nnc2ccc(C(F)(F)F)cc21)Nc1nnc(-c2ccccc2)o1 | 0 | 91 | 0 | 0 | 0 | 0
O=C(Nc1nnc(-c2ccncc2)o1)c1ccc(Br)s1 | 0 | 53.3 | 0 | 0 | 0 | 0
C=CCN(c1ccccc1OC)S(=O)(=O)c1cccc(C(=O)OCC(=O)c2c(N)n(C)c(=O)n(C)c2=O)c1 | - | - | - | - | 0 | -
Nc1ccc(Oc2ccc3c(c2)OCO3)cc1 | 0 | 0 | 0 | 60.9 | 0 | 0
Oc1ccc(CNc2ccccc2)c2cccnc12 | 0 | 0 | 0 | 0 | 0 | 0
NC(=O)c1c(/N=C/c2cccnc2)sc2c1CCCC2 | - | 0 | 0 | 76.8 | - | 0
CCN(CC)c1ccc(NC(=O)c2ccco2)cc1 | 0 | 0 | 0 | 61 | 0 | 0
Cc1nc2ccc(NC(=O)COc3ccccc3)cc2s1 | 73.9 | - | - | 0 | 0 | -
CC(=O)SC(C[N+](=O)[O-])c1cn(C(C)=O)c2ccccc12 (stereo not drawn) | 0 | 0 | 0 | 63 | 0 | 0
COC(=O)c1ccc(OC(=O)CCN2C(=O)C3CCCCC3C2=O)cc1 (stereo not drawn) | 0 | 0 | 0 | 0 | 0 | 0
O=C(NCCc1ccccc1)c1ccc(CS(=O)Cc2ccc(Cl)cc2)o1 (stereo not drawn) | - | 0 | 0 | 0 | 0 | 0
O=C(COC(=O)C1C2CC3OC(=O)C1C3C2)Nc1cccc(C(F)(F)F)c1 (stereo not drawn) | - | 0 | 0 | 0 | 0 | 0
CCCn1c(SCC(=O)c2ccc(CC)cc2)n[nH]c1=O | 0 | 0 | 0 | 82 | 0 | 0
SMILES | WT yeast gro inh | SKKanGAS inh | TPT1 inhibitor | PHOSPHO1 block | Rtt109 Vps75 | Platelet DG rel
CCCCCCCCCCn1c2c(c(=N)c3c1CCC3)CCC2 | 0 | ? | 0 | 0 | 76.5 | 0
COc1ccc(/C=N/Nc2cc(C)nc(-n3nc(C)cc3C)n2)cc1 | 60 | 0 | 0 | 0 | 0 | 0
O=[N+]([O-])c1ccc(NNC(=S)Nc2ccccc2)cc1 | 0 | 0 | 0 | 85.7 | 0 | 0
Cc1nc2ccc(NC(=O)COc3cccc(F)c3)cc2s1 | 0 | 0 | 0 | 0 | 0 | 0
C=C(CN(C)C)C(=O)c1cc(C)ccc1C | - | - | - | - | 0 | -
O=C(C1CCCCC1)N(Cc1ccccc1)c1ccccn1 | 84.1 | 0 | 0 | 0 | 0 | 0
CN(C)CCOC(=O)c1ccc(COc2ccccc2Br)o1 | - | 0 | 0 | 0 | 0 | 0
O=C(COc1cc(Cl)ccc1Cl)N1CCNC1=O | - | - | - | - | 0 | -
O=c1[nH]n2c(=O)c3c([nH]c2c1N=Nc1cccc(Cl)c1)CCCC3 | 0 | 0 | 0 | 76 | 0 | 0
CCC(NC(=S)NC1CCCCC1)c1ccc(C)cc1 (stereo not drawn) | - | 0 | - | 0 | 0 | 0
